Shown are actives, neighbours in structure and some others; about 3.1% of the full set was active somewhere.
SARS 3CLpro inh = SARS-CoV 3CLpro protease inhibitors, primary screen, biochemical, quenched FRET. hit rate 0.14% among 290,000. inhibition, % at 6 µM. recombinant SARS-CoV 3CLpro, quenched FRET peptide cleavage. AID 1706, 2009; in the data active = inhibition above about 12%
Mtb FBA inh = Mtb FBA enzyme inhibitors, primary screen, biochemical, fluorescence, strain H37Rv; Fructose-bisphosphate aldolase (Mycobacterium tuberculosis (strain ATCC 25618 / H37Rv)), …; hit rate 2.3% among 360,000; inhibition, % at 1 µM; purified M. tuberculosis FBA, fluorescence read-out;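 also: 0% = vehicle and 100% = reference inhibitor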
Target sequence (P9WQA3 whole entry, looked up): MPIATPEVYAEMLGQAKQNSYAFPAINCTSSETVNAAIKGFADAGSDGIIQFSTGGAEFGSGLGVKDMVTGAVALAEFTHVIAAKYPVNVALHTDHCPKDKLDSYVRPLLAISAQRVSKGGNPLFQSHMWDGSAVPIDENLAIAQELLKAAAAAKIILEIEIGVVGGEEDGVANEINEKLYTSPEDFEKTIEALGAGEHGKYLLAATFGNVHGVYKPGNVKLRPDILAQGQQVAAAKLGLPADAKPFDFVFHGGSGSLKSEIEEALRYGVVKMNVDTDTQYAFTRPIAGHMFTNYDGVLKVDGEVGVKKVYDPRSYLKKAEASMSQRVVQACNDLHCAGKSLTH
GDH-TPI counter-1 = GDH-TPI coupling enzyme inhibitors, primary screen, artefact control for M. tuberculosis FBA inhibitor project, biochemical, absorbance, full deck; GDH-TPI coupled enzyme counterscreen, NADH absorbance; inhibition, % at 4.8 µM; hit rate 1.2% among 360,000; AID 588335, 2011; in the data active = inhibition above about 30%;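 also: 0% = DMSO wells and 100% = wells lacking the enzyme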
FadD28 binding = inhibitors of FadD28 bisubstrate probe binding, primary screen, biochemical, fluorescence polarization, single point | inhibition, % at 12.5 µM | hit rate 0.22% among 360,000; in the data active = inhibition above about 8.5%, passing the limit was not always enough
BioA inh = M. tuberculosis BioA enzyme inhibitors, primary screen, biochemical, plate reader, single point, HTS | 7,8-diaminopelargonic acid synthase BioA (Mycobacterium tuberculosis) | purified M. tuberculosis BioA enzyme | inhibition, % at 9.99 µM | hit rate 0.096% among 360,000; in the data active = inhibition above about 40%
Mtb FBA inh conf = M. tuberculosis aldolase blockers, biochemical, fluorescence, strain H37Rv, confirmation. shares compounds with Mtb FBA inh. purified M. tuberculosis FBA, fluorescence read-out. inhibition, % at 1 µM. hit rate 78% among 5,600. AID 651616, 2012;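 also: 0% = vehicle wells and 100% = reference inhibitor wells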
GDH-TPI counter-2 = GDH-TPI coupling enzyme inhibitors, artefact control for M. tuberculosis FBA inhibitor project, biochemical, fluorescence, high throughput; shares compounds with Mtb FBA inh; GDH-TPI coupled enzyme counterscreen; inhibition, % at 1 µM; hit rate 81% among 5,600; in the data active = inhibition above about 10%
* = called active by the depositor. Rule as the data show it, unless noted: active = inhibition above about 27%; inactive = the rest.

What do the screens show for `C[C@@H]1CCCCO[C@@H](CN(C)C(=O)CCCN(C)C)[C@@H](C)CN([C@H](C)CO)C(=O)c2cc(NC(=O)NC3CCCCC3)ccc2O1`?
BioA inh: 0

How did O=C(COC(=O)c1cc(Cl)ccc1Cl)NC1CCCC1 do in these assays?
SARS 3CLpro inh: 3; Mtb FBA inh: 4; GDH-TPI counter-1: 3; FadD28 binding: -1; BioA inh: -1

What do the screens show for `O=C(NN1C(=O)C2C3C=CC(C3)C2C1=O)c1ccccc1` (configuration not stated)?
SARS 3CLpro inh: 1; Mtb FBA inh: 77*; GDH-TPI counter-1: 4; FadD28 binding: -4; Mtb FBA inh conf: 1; GDH-TPI counter-2: -3

How did O=C(O)c1ccc(-c2nc(-c3ccccc3)c(-c3cccs3)[nH]2)cc1 do in these assays?
SARS 3CLpro inh: 3; Mtb FBA inh: 47*; GDH-TPI counter-1: -3; FadD28 binding: 1; Mtb FBA inh conf: 75*; GDH-TPI counter-2: 54*

How did C[C@H]1CCCCO[C@@H](CN(C)C(=O)Nc2ccc3c(c2)OCO3)[C@@H](C)CN([C@@H](C)CO)C(=O)c2cc(NC(=O)Nc3ccccc3)ccc2O1 do in these assays?
BioA inh: 0

What do the screens show for `CC(=O)c1ccc(NC(=O)c2sc3nc(N4CCOCC4)c4c(c3c2N)CCCC4)cc1`?
SARS 3CLpro inh: -3; Mtb FBA inh: 5; GDH-TPI counter-1: 11; FadD28 binding: -2; BioA inh: 2

Results for COc1cc(C2N(C)C(=O)c3ccccc3N2C)ccc1O (configuration not stated) ?
SARS 3CLpro inh: -7; Mtb FBA inh: 76*; GDH-TPI counter-1: 0; FadD28 binding: -4; BioA inh: 7; Mtb FBA inh conf: -5; GDH-TPI counter-2: -7

Results for Cc1cc(OCC(=O)NCc2cccnc2)c2c3c(c(=O)oc2c1)CCCC3 ?
SARS 3CLpro inh: -4; Mtb FBA inh: 106*; GDH-TPI counter-1: 4; FadD28 binding: -3; BioA inh: 3; Mtb FBA inh conf: 55*; GDH-TPI counter-2: 37*

How did COc1ccc(C2NN=C(c3ccc(C)cc3)S2)cc1OC (configuration not stated) do in these assays?
SARS 3CLpro inh: 5; Mtb FBA inh: 38*; GDH-TPI counter-1: 8; FadD28 binding: -1; Mtb FBA inh conf: active; GDH-TPI counter-2: active

What do the screens show for `CC1CCN(C(=O)COC(=O)c2n[nH]c3ccccc23)CC1`?
SARS 3CLpro inh: 4; Mtb FBA inh: 12; GDH-TPI counter-1: -9; FadD28 binding: 0; BioA inh: 0

How did O=C(COc1ccc2c3c(c(=O)oc2c1)CCCC3)NCCCN1CCOCC1 do in these assays?
SARS 3CLpro inh: -1; Mtb FBA inh: 29*; GDH-TPI counter-1: 23; FadD28 binding: -2; BioA inh: 0; Mtb FBA inh conf: 89*; GDH-TPI counter-2: 64*

Results for Cc1ccc2nc(Cc3ccc(N)cc3)oc2c1 ?
SARS 3CLpro inh: 8; Mtb FBA inh: 3; GDH-TPI counter-1: 9; FadD28 binding: 0; BioA inh: 6

Results for CCC(=O)N1[C@@H]2Cn3c(cccc3=O)[C@H]1[C@@H](C(=O)NCc1ccc(F)cc1)[C@@H]2CO ?
BioA inh: -1

What do the screens show for `Cn1c2ccccc2c(=O)c2cc(C#CC3(O)CCCCC3)ccc21`?
SARS 3CLpro inh: -6; Mtb FBA inh: 93*; GDH-TPI counter-1: 7; FadD28 binding: -1; BioA inh: -2; Mtb FBA inh conf: -5; GDH-TPI counter-2: -3

How did Cc1cc(OCC(=O)NC2CC2)c2c(C)cc(=O)oc2c1 do in these assays?
SARS 3CLpro inh: -1; Mtb FBA inh: 80*; GDH-TPI counter-1: 4; FadD28 binding: -3; BioA inh: 0; Mtb FBA inh conf: 51*; GDH-TPI counter-2: 38*

How did Brc1ccc(-c2nnc(-c3ccco3)o2)cc1 do in these assays?
SARS 3CLpro inh: 0; Mtb FBA inh: 60*; GDH-TPI counter-1: 8; FadD28 binding: -3; Mtb FBA inh conf: 149*; GDH-TPI counter-2: 145*

Results for CC1CN(C(=O)c2cc(-c3ccc(Cl)s3)nc3ccccc23)CC(C)O1 (configuration not stated) ?
Mtb FBA inh: 65*; GDH-TPI counter-1: 14; FadD28 binding: -1; Mtb FBA inh conf: 76*; GDH-TPI counter-2: 60*

How did COc1ccc(CN(C)C[C@@H]2OCCCC[C@@H](C)Oc3ccc(NS(C)(=O)=O)cc3C(=O)N([C@@H](C)CO)C[C@@H]2C)cc1 do in these assays?
BioA inh: -2

How did CC(Cc1ccccc1)N1C(=O)c2ccccc2C1=O (configuration not stated) do in these assays?
SARS 3CLpro inh: 9; Mtb FBA inh: -5; GDH-TPI counter-1: -5; FadD28 binding: -4; BioA inh: -1

What do the screens show for `O=C(Nc1cccnc1)c1cccs1`?
SARS 3CLpro inh: 0; Mtb FBA inh: 0; GDH-TPI counter-1: 1; FadD28 binding: 0; BioA inh: 5

How did CCOC(=O)C1=C(C)NC(C)=C(C(=O)OCC)C1c1cn(-c2ccccc2)nc1-c1ccco1 do in these assays?
SARS 3CLpro inh: 0; Mtb FBA inh: 61*; GDH-TPI counter-1: 4; FadD28 binding: -5; Mtb FBA inh conf: 3; GDH-TPI counter-2: -6

How did CNC(=O)C[C@@H]1CC[C@H]2[C@H](COc3ccc(NC(=O)c4ccc(OC)cc4)cc3C(=O)N2C)O1 do in these assays?
BioA inh: 0

Results for CC(C)C#Cc1ccc([C@H]2[C@@H](CO)N3CCCCN(CC4CC4)C[C@@H]23)cc1 ?
BioA inh: -4

How did Nc1nc2ccc(S(=O)(=O)c3ccc4nc(N)sc4c3)cc2s1 do in these assays?
SARS 3CLpro inh: -1; Mtb FBA inh: 28*; GDH-TPI counter-1: 8; FadD28 binding: -1; BioA inh: -1; Mtb FBA inh conf: 72*; GDH-TPI counter-2: 49*

Results for Fc1cccc2sc(Nc3nnc(-c4ccccc4)o3)nc12 ?
SARS 3CLpro inh: -1; Mtb FBA inh: 64*; GDH-TPI counter-1: 45*; FadD28 binding: -3; BioA inh: 0; Mtb FBA inh conf: active; GDH-TPI counter-2: active
